Test results reported in the supplement of paper PMC9897528.
A number with no mark means an inactive call.

test system: Scedosporium aurantiacum CBS 136046; assay: growth inhibition relative to DMSO control (OD600); higher = more antifungal activity, active = 80 or more; extreme values may be limits of the assay; conditions: 5 µM; 72 h; 37 °C
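Further: conidia screened in RPMI 1640 medium under 5% CO2, growth read by spectrophotometer, medium with 0.5% DMSO serving as the untreated reference.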

Structure (SMILES)	growth inhibition
CO[C@@]1(NC(=O)Cc2cccs2)C(=O)N2C(C(=O)O)=C(COC(N)=O)CS[C@@H]21	20.8%
CC1=C(/C=C/C(C)=C/C=C/C(C)=C/C(=O)Nc2ccc(O)cc2)C(C)(C)CCC1	14.5%
COc1c(NC(=O)[C@H]2CC[C@@H](COc3ccc([N+](=O)[O-])cc3)CC2)c(F)cc2c(=O)c(C(=O)O)cn(C3CC3)c12	15.5%
C=CCc1cc(Cc2cnc(N)nc2N)cc(OC)c1O	0%
O=C(Nc1ccccc1C(=O)O)c1cccc(Oc2ccccc2)c1	0.169%
N[C@H](CCC(=O)N[C@@H](Cc1c[nH]c2ccccc12)C(=O)O)C(=O)O	1.28%
NC(=O)C(c1ccccc1)(c1ccccc1)[C@H]1CCCN(CCc2ccc3c(c2)CCO3)C1	13.5%
COc1ccc(OCc2ccc(COc3c(Cl)cccc3Cl)cc2)c(Cl)c1	21.7%
O=S(=O)(NCB(O)O)c1cc2c(Cl)ccc(Cl)c2s1	5.78%
c1ccc(Cn2c(-c3ccccn3)nc3ccccc32)cc1	14.3%
CCc1nc2ccc(Cl)cn2c1C(=O)NCc1ccc(N2CCC(c3ccc(OC(F)(F)F)cc3)CC2)cc1	21.8%
COc1cc(C2C3=C(CC(C)(C)CC3=O)Nc3ccccc3N2C(C)=O)ccc1OCc1ccccc1 (stereo not drawn)	0.481%
O=C(Nc1nnc(-c2ccccc2)o1)c1ccc(F)cc1	31.3%
Nc1cccc(-c2nc(N)nc(NC3Cc4ccccc4C3)n2)c1	21.5%
CN(O)C(=O)c1cc2c(CN3CCC[C@H]3C(N)=O)cn(Cc3ccc(F)cc3)c2cn1	1.58%
Cc1ccc(N2CCC(CCOc3ccc(S(C)(=O)=O)cc3)CC2)nn1	24.5%
O=C1NC(=O)C(Br)=C1Br	24.4%
CCCCSc1nc(N)c2[nH]c(=O)c(=O)n(Cc3ccccc3)c2n1	6.53%
O=C(O)CCNC(=O)c1ccccc1	36.7%

Structure (SMILES)	growth inhibition
CCOC(=O)/C=C/[C@H](C[C@@H]1CCNC1=O)NC(=O)[C@H](CC)n1cccc(NC(=O)c2cc(C)on2)c1=O	2%
C[C@H]1COc2c(N3CCN(C)CC3)c(F)cc3c(=O)c(C(=O)O)cn1c23	6.31%
N#Cc1c(F)c(Cl)c(NCc2ccccc2)c(C#N)c1F	38.1%
CC(=O)Nc1cc(NS(=O)(=O)c2ccc(Cl)cc2)cc2c(Cl)[nH]nc12	21.6%
CCc1oc2ccccc2c1C(=O)c1ccc(O)cc1	35.1%
CNc1nc(=O)[nH]cc1F	2.45%
CCCCC(CC)CNC(=N)NC(=N)NCCCCCCNC(=N)NC(=N)NCC(CC)CCCC (stereo not drawn)	85% (active)
CC(=O)O[C@H]1C[C@@]2(C)[C@@H](C[C@@H](O)[C@H]3[C@@]4(C)CC[C@@H](O)[C@@H](C)[C@@H]4CC[C@@]32C)/C1=C(\CCC=C(C)C)C(=O)O	19.6%
O=c1cc(NCCCN[C@@H]2CCOc3c(Br)cc(Br)cc32)[nH]c2ccsc12	17.3%
O=C(NCc1cccc2ccccc12)c1cccs1	0%
Nc1cnn(C2OC(CO)C(O)C2O)c(=O)n1 (stereo not drawn)	8.41%
NC[C@H]1OB(O)c2c(OCCCO)cccc21	34.1%
C/C(=N\NC(=O)C1CC1c1ccccc1)c1ccc(NC(=O)c2ccco2)cc1 (stereo not drawn)	1.06%
CC(C)(C)c1cc(C(=O)/C(C#N)=N/Nc2cccc(Cl)c2)no1	35.3%
O=S(=O)(Nc1ccc(-n2cccc2)cc1)c1ccc(Cl)c(Cl)c1	41.8%
Cc1ncc([N+](=O)[O-])n1CC(O)CN1CCOCC1 (stereo not drawn)	31%
CNCC(=O)OCc1cccnc1N(C)C(=O)OC(C)[n+]1cnn(C[C@](O)(c2cc(F)ccc2F)[C@@H](C)c2nc(-c3ccc(C#N)cc3)cs2)c1 (stereo partly drawn)	59.5%
COc1cc(C)c2c(Oc3cccc(C(F)(F)F)c3)c(OC)cc(NC(C)CCCN)c2n1 (stereo not drawn)	33.4%
Nc1cc(N)c2nc(-c3ccccc3)c(Nc3ccc(F)cc3)nc2c1	0.18%
